Assay results reported in PubChem BioAssay AID2289 (National Center for Advancing Translational Sciences (NCATS), 2010).
In all, about 340,000 compounds went through this assay and about 3,300 (0.97%) were called active. Roughly 9% stayed inconclusive and do not appear here. The call rests on the fitted dose curve; in most records, active means well fitted inhibition curve with a large enough effect; inconclusive means small, poorly fitted or top-dose-only effect, or effect the other way; inactive means flat fitted curve, though single readings scatter. The list shows a part of the results.
Potency means the concentration at half of the fitted maximal effect.

Assay: qHTS Assay for Modulators of miRNAs and/or Inhibitors of miR-21; further: nearly all actives have a fitted effect of over 55% in size
Conditions: HeLa miR-21-FLuc reporter, luciferase luminescence, 48 h; actives lower the signal
How it was run: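 HeLa cells endogenously expressing miR-21, stably carrying CMV-driven firefly luciferase with a downstream miR-21 binding site, 2000 cells/well. Titrations up to approximately 40 uM, 48 hours; luciferase luminescence read.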
In the case of `O=C(O)C1CC=CCC1C(=O)NCCc1csc(-c2ccccc2)n1` (stereo not drawn), the Potency is reported as 18.5 µM (active).
In the case of `O=C1c2ccccc2S(=O)(=O)N1CC1CC(c2ccccc2Cl)=NO1` (stereo not drawn), the Potency is reported as 4.14 µM (active).
For `O=C1c2ccccc2S(=O)(=O)N1CC1CC(c2ccc(Cl)cc2)=NO1` (stereo not drawn), the Potency was 2.93 µM (active).
With `O=C(COC(=O)Cn1cnc2ccccc21)Nc1ccc2c(c1)C(=O)c1ccccc1C2=O` the Potency was 2.07 µM (active).
In the case of `Cc1c(C)n(CCO)c2ncnc(Nc3ccc(F)cc3)c12`, the Potency is reported as 14.7 µM (active).
For `COc1ccccc1Nc1ncnc2c1c(C)c(C)n2CCO`, the Potency was 14.7 µM (active).
In the case of `COc1ccc(Nc2ncnc3c2c(C)c(C)n3CCO)cc1`, the Potency is reported as 0.736 µM (active).
With `O=[N+]([O-])c1ccccc1N/N=C/c1cccc(O)c1O` the Potency was 2.61 µM (active).
For `O=[N+]([O-])c1ccc(N/N=C/c2cccc(O)c2O)cc1`, the Potency was 6.56 µM (active).
In the case of `CCCOc1ccc(/C=N/Nc2ccccc2[N+](=O)[O-])c(O)c1`, the Potency is reported as 0.0656 µM (active).
For `O=[N+]([O-])c1ccccc1N/N=C\c1ccccc1Cl`, the Potency was 0.656 µM (active).
In the case of `COc1ccccc1/C=N\Nc1ccccc1[N+](=O)[O-]`, the Potency is reported as 1.04 µM (active).
In the case of `O=[N+]([O-])c1ccccc1NC(=S)N/N=C/c1ccc(O)c(O)c1`, the Potency is reported as 1.85 µM (active).
With `O=C(CCS(=O)(=O)c1ccccc1)NC12CC3CC(CC(C3)C1)C2` the Potency was 2.07 µM (active).
In the case of `O=C(CCCc1ccccc1)NC12CC3CC(CC(C3)C1)C2`, the Potency is reported as 1.65 µM (active).
With `Cc1ccc2nc(-c3ccc(N4C(=NC(=O)CCC(=O)O)SC5CS(=O)(=O)CC54)cc3)sc2c1` (stereo not drawn) the Potency was 3.29 µM (active).
In the case of `CCCC(=O)N=C1SC2CS(=O)(=O)CC2N1c1ccc(-c2nc3ccc(C)cc3s2)cc1` (stereo not drawn), the Potency is reported as 2.93 µM (active).
In the case of `Nc1nc(-c2cccnc2)nc2sc3c(c12)CCCC3`, the Potency is reported as 4.65 µM (active).
With `NNc1nc(-c2ccccc2Cl)nc2sc3c(c12)CCCC3` the Potency was 5.21 µM (active).
For `NNc1nc(-c2ccccc2)nc2sc3c(c12)CCCC3`, the Potency was 0.464 µM (active).
With `CC1CCN(C(=O)c2cccc(NC(=O)c3nsc4ccccc34)c2)CC1` the Potency was 7.36 µM (active).
In the case of `CCOC(=O)C1CCCN(C(=O)c2ccc(NC(=O)c3nsc4ccccc34)cc2)C1` (stereo not drawn), the Potency is reported as 3.69 µM (active).
In the case of `CC1CCN(C(=O)c2ccc(NC(=O)c3nsc4ccccc34)cc2)CC1`, the Potency is reported as 1.85 µM (active).
With `COc1ccc2nc(Nc3nc4cc5c(cc4s3)OCCO5)sc2c1` the Potency was 13.1 µM (active).
For `COc1ccc(Nc2nc(C)c(-c3ccccc3)s2)cc1`, the Potency was 6.56 µM (active).
For `COC(=O)CCc1sc(Nc2ccccc2)nc1-c1ccc(OC)cc1`, the Potency was 16.5 µM (active).
For `COc1ccc2nc(Nc3ccc4c(c3)OCO4)sc2c1`, the Potency was 4.65 µM (active).
For `COc1ccc(Nc2nc3ccc(OC)cc3s2)cc1`, the Potency was 3.69 µM (active).
For `O=c1c2c(nc3cc(-c4ccc(F)cc4)[nH]n13)CCC2`, the Potency was 1.04 µM (active).
For `COC(=O)C1C(=O)C=C(Nc2ccc(F)cc2)CC1c1ccc(OC)cc1` (stereo not drawn), the Potency was 10.4 µM (active).
With `Cc1ccc2c(Cl)c(C(=O)NCCc3ccccc3)sc2c1` the Potency was 6.56 µM (active).
With `Cc1cc(OCC(=O)N(C)C2CCCCC2)ccc1Cl` the Potency was 1.65 µM (active).
For `Cc1cn(CCC(=O)Nc2ccccc2N2CCOCC2)c2ccccc12`, the Potency was 9.27 µM (active).
In the case of `CCCS/C(N)=N/N=C/c1cc(C)ccc1O`, the Potency is reported as 1.47 µM (active).
With `CC(C)Oc1ccc(CNC(=O)c2cc3ccccn3n2)cc1` the Potency was 6.56 µM (active).
For `COc1cc(Cl)c(NC(=O)c2cc3ccccn3n2)c(OC)c1`, the Potency was 6.56 µM (active).
For `CCOc1ccc(CNC(=O)c2cc3ccccn3n2)cc1`, the Potency was 7.36 µM (active).
In the case of `CN(C)c1ccc(-n2cc3c(=O)n(C)c(=O)n(C)c3c2)cc1`, the Potency is reported as 11.7 µM (active).
For `COCc1cc(C)nc2sc(C(=O)Nc3cccc(OC)c3)c(N)c12`, the Potency was 2.07 µM (active).
In the case of `COCc1cc(C)nc2sc(C(=O)Nc3ccc(OC)cc3)c(N)c12`, the Potency is reported as 16.5 µM (active).
In the case of `COCc1cc(C)nc2sc(C(=O)Nc3nccs3)c(N)c12`, the Potency is reported as 13.1 µM (active).
In the case of `Nc1c(-c2nc(-c3ccccc3Cl)no2)nnn1-c1ccccc1F`, the Potency is reported as 0.826 µM (active).
In the case of `CCc1ccccc1NC(=O)C(=O)c1cc(C)n(-c2ccccc2F)c1C`, the Potency is reported as 16.5 µM (active).
For `CCOC(=O)c1c(C)oc2c1cc(O)c1ccccc12`, the Potency was 5.21 µM (active).
For `CCOC(=O)c1c(C)oc2c1c1c(c3ccccc32)OCN(CCCC(=O)O)C1`, the Potency was 10.4 µM (active).
With `CCOC(=O)c1c(C)oc2c1c(CN1CCN(CCO)CC1)c(O)c1ccccc12` the Potency was 10.4 µM (active).
With `CCOC(=O)c1c(C)oc2c1c(CN1CCN(C(=O)OCC)CC1)c(O)c1ccccc12` the Potency was 14.7 µM (active).
With `COc1ccccc1Nc1ncnc2c1oc1ccccc12` the Potency was 14.7 µM (active).
In the case of `Oc1cccc(Nc2ncnc3c2oc2ccccc23)c1`, the Potency is reported as 5.21 µM (active).
In the case of `c1ccc(Nc2ncnc3c2oc2ccccc23)cc1`, the Potency is reported as 7.36 µM (active).
In the case of `Oc1ccc(Nc2ncnc3c2oc2ccccc23)cc1`, the Potency is reported as 13.1 µM (active).
For `c1ccc2c(c1)oc1c(Nc3ccc4c(c3)OCO4)ncnc12`, the Potency was 1.65 µM (active).
With `C=C1SC(=Nc2ccccc2Cl)N(C(=O)c2sc3ccccc3c2Cl)C1(C)C` the Potency was 13.1 µM (active).
In the case of `O=C(NC1=NCCS1)c1sc2cc(F)ccc2c1Cl`, the Potency is reported as 0.736 µM (active).
In the case of `O=C(Nc1ccon1)c1sc2cc(F)ccc2c1Cl`, the Potency is reported as 1.65 µM (active).
For `CC(C)Cc1cc(C(=O)NCCc2ccccc2)no1`, the Potency was 2.33 µM (active).
In the case of `CCCc1cc(C(=O)NCCc2ccccc2)no1`, the Potency is reported as 4.14 µM (active).
With `CC(C)c1cc(C(=O)NCCc2ccccc2)no1` the Potency was 2.33 µM (active).
With `Brc1ccc(C2=NC(Cc3ccccc3)CO2)cc1` (stereo not drawn) the Potency was 14.7 µM (active).
In the case of `OC(COc1ccc2ccccc2c1Cl)CN1CCOCC1` (stereo not drawn), the Potency is reported as 10.4 µM (active).
With `COc1ccc2oc(C(=O)c3ccccc3)c(N)c2c1` the Potency was 1.17 µM (active).
For `Nc1c(C(=O)c2ccccc2)oc2ccc(Br)cc12`, the Potency was 2.61 µM (active).
With `COc1ccc(C(=O)c2oc3ccc(OC)cc3c2N)cc1` the Potency was 7.36 µM (active).
With `COc1ccc(OCc2cccc(C(=O)N3CCCC3)c2)cc1` the Potency was 1.47 µM (active).
With `COc1ccc(OCc2cccc(C(=O)Nc3ccc(CN4CCCCC4)cc3)c2)cc1` the Potency was 2.07 µM (active).
With `Cc1cc(NC(=O)c2cccc(COc3ccc(Br)cc3)c2)no1` the Potency was 1.04 µM (active).
In the case of `CC1CN(C(=O)c2cccc(COc3ccc(Br)cc3)c2)CC(C)O1` (stereo not drawn), the Potency is reported as 2.93 µM (active).
In the case of `CCOc1ccc(N=C(C)C2=C(O)c3ccccc3C2=O)cc1`, the Potency is reported as 1.17 µM (active).
In the case of `O=Cc1c(N2CCN(c3ccccc3)CC2)nc2ccccn2c1=O`, the Potency is reported as 16.5 µM (active).
With `COc1ccccc1N1CCN(c2nc3ccccn3c(=O)c2C=O)CC1` the Potency was 18.5 µM (active).
For `O=C(/C=C/c1ccc(Cl)cc1Cl)N1CCc2ccccc21`, the Potency was 0.521 µM (active).
In the case of `Cc1ccc(/C=C/C(=O)N2CCc3ccccc32)o1`, the Potency is reported as 2.93 µM (active).
With `O=c1c(-c2ccc(O)cc2)coc2cc(OC3OC(CO)C(O)C(O)C3O)cc(O)c12` (stereo not drawn) the Potency was 2.61 µM (active).
In the case of `CCN1CCN(c2cc3c(nn2)Oc2ccccc2N3C)CC1`, the Potency is reported as 7.36 µM (active).
For `CCC(=O)Nc1ccc(N2CCC(C)CC2)cc1`, the Potency was 18.5 µM (active).
In the case of `CC1CCN(c2ccc(NC(=O)c3ccc(Br)o3)cc2)CC1`, the Potency is reported as 0.656 µM (active).
For `Cc1c(Cl)cccc1Nc1nc(N)nc(CSc2ncccn2)n1`, the Potency was 16.5 µM (active).
For `Cc1ccccc1Nc1nc(N)nc(CSc2ccc(F)cc2)n1`, the Potency was 1.31 µM (active).
In the case of `Cc1ccccc1Nc1nc(N)nc(CSc2ccccc2)n1`, the Potency is reported as 0.656 µM (active).
For `Nc1nc(CSc2ccccc2)nc(N2CCCCC2)n1`, the Potency was 6.56 µM (active).
For `CN1C(=O)/C(=C\c2cc(Br)cs2)c2ccccc21`, the Potency was 16.5 µM (active).
With `Cc1nn(-c2ccccc2)c(N)c1N=Nc1cccnc1` the Potency was 11.7 µM (active).
For `Cc1cccc(N=Nc2c(C)nn(-c3ccccc3)c2N)c1C`, the Potency was 7.36 µM (active).
In the case of `Cc1nn(-c2ccccc2)c(N)c1N=Nc1ccc2ccccc2c1`, the Potency is reported as 4.65 µM (active).
With `Cc1snc2sc(C(=O)c3ccc(F)cc3)c(N)c12` the Potency was 5.21 µM (active).
In the case of `CC(=O)c1cccc(NC(=O)COC(=O)c2ccccc2C)c1`, the Potency is reported as 5.85 µM (active).
In the case of `Cc1cccc(C)c1OCC(=O)Nc1cccc(C(=O)O)c1`, the Potency is reported as 1.85 µM (active).
In the case of `CC(=O)Nc1ccc(-c2csc(-c3cccnc3)n2)cc1`, the Potency is reported as 1.17 µM (active).
In the case of `CC(C)C(=O)Nc1ccc(C(=O)c2ccccc2)cc1`, the Potency is reported as 7.36 µM (active).
In the case of `O=C(Nc1ccccc1Cl)c1csc(-c2cccnc2)n1`, the Potency is reported as 13.1 µM (active).
With `CC(C)C(=O)Nc1ccc(-c2csc(-c3ccccc3)n2)cc1` the Potency was 2.33 µM (active).
With `CC(C)C(=O)Nc1ccc(-c2nnc(-c3ccccc3)o2)cc1` the Potency was 0.261 µM (active).
For `COC(=O)c1ccsc1NC(=O)CCc1ccccc1`, the Potency was 7.36 µM (active).
With `c1cncc(-c2nc(-c3ccc4c(c3)OCO4)cs2)c1` the Potency was 1.65 µM (active).
With `COc1ccc2cc(-c3csc(-c4cccnc4)n3)ccc2c1` the Potency was 3.29 µM (active).
With `COc1ccc(-c2csc(-c3cccnc3)n2)cc1C` the Potency was 3.69 µM (active).
With `CN(C)c1ccc(N=Nc2ccc(S(N)(=O)=O)cc2)cc1` the Potency was 1.17 µM (active).
In the case of `CC(=O)c1ccc(N=Nc2ccc(N(C)C)cc2)cc1`, the Potency is reported as 0.293 µM (active).
For `O=C(c1cc(-c2ccc(Br)cc2)on1)N1CCOCC1`, the Potency was 0.585 µM (active).
With `O=C(c1cc(-c2ccc(Br)cc2)on1)N1CCCCCC1` the Potency was 0.927 µM (active).
With `COc1cccc(-c2noc(-c3ccc4c(c3)OCO4)n2)c1` the Potency was 0.261 µM (active).
In the case of `c1ccc(-c2noc(-c3ccc4c(c3)OCO4)n2)cc1`, the Potency is reported as 0.293 µM (active).
With `COc1cc(/C=N/NC(=S)NC2CC3CCC2C3)ccc1O` (stereo not drawn) the Potency was 7.36 µM (active).
